Reference: article PMC7862700, “An all-to-all approach to the identification of sequence-specific readers for epigenetic DNA modifications on cytosine”

Tests used:
Experiment in all cases: DAPPL (digital affinity profiling via proximity ligation, sequencing); 10 mM Tris-HCl pH 7.5, 50 mM NaCl, 1 mM DTT, 4% glycerol, room temperature, 30 min; GST-TFs on glutathione beads, 16-mer random dsDNA library, 0.1% formaldehyde crosslink after washing; high values mean tight binding
FLI1 = biological target: T1, FLI1 (Homo sapiens, UniProt Q01543 1-452); conditions: protein: recombinant; tags: N-terminal GST; dsDNA, one strand shown
T1 sequence: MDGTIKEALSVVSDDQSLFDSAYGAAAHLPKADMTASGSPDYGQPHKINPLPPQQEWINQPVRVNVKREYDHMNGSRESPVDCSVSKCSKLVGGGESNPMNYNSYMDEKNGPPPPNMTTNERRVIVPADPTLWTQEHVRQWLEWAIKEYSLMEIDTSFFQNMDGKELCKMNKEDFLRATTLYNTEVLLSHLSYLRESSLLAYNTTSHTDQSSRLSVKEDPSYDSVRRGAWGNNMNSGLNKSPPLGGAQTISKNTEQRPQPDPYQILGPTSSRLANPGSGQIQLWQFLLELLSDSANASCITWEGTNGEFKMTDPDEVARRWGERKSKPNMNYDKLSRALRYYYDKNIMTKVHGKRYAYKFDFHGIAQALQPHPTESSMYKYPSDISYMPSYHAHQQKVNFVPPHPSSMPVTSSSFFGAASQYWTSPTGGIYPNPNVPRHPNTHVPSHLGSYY
Method in brief: (§1)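 Human transcription factors fused to GST were expressed in yeast, captured on glutathione beads, given DNA barcodes and pooled with a GST-only negative control. Pools were incubated with 200 nmole of a 16-mer random double-stranded DNA library in Tris/NaCl/DTT/glycerol buffer at room temperature for 30 min. They were then washed, crosslinked with 0.1% formaldehyde, proximity-ligated (BsaI/T4 ligase, 1 h, 37 °C), PCR-amplified and sequenced on an Illumina NextSeq500. Binding signal is each 6-mer's read frequency for a factor divided by its frequency for the GST control.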

ELK1 = biological target: T2, ELK1 (Homo sapiens, UniProt P19419 1-428); conditions: protein: recombinant; tags: N-terminal GST; dsDNA, one strand shown
T2 sequence: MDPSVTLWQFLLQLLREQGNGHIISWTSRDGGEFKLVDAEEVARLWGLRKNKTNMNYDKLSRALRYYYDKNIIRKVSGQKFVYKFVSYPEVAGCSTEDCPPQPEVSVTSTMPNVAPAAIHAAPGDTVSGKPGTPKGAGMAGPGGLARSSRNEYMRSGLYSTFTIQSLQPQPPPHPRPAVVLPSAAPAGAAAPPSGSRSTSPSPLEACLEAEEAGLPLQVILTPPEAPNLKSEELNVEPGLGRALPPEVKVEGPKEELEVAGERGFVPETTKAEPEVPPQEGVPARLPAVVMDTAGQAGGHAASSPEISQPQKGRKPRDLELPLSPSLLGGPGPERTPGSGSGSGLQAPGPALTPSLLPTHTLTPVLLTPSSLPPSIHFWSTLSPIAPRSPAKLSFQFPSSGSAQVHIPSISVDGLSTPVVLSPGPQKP
Method in brief: as §1

GABPA = biological target: T3, GABPA (Homo sapiens, UniProt Q06546 1-454); conditions: protein: recombinant; tags: N-terminal GST; dsDNA, one strand shown
T3 sequence: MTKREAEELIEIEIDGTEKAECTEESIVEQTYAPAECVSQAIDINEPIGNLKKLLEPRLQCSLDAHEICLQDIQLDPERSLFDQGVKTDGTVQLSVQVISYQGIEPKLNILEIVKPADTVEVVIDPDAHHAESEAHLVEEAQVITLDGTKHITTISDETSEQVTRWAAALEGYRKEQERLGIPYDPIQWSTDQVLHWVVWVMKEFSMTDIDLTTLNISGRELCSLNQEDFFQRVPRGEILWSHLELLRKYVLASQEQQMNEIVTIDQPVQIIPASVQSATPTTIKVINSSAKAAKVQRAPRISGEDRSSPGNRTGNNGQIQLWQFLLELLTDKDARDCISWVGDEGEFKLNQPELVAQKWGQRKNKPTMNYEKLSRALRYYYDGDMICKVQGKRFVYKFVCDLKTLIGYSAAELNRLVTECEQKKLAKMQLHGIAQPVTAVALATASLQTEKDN
Method in brief: as §1

ERG = biological target: T4, ERG (Homo sapiens, UniProt P11308 1-479); conditions: protein: recombinant; tags: N-terminal GST; dsDNA, one strand shown
T4 sequence: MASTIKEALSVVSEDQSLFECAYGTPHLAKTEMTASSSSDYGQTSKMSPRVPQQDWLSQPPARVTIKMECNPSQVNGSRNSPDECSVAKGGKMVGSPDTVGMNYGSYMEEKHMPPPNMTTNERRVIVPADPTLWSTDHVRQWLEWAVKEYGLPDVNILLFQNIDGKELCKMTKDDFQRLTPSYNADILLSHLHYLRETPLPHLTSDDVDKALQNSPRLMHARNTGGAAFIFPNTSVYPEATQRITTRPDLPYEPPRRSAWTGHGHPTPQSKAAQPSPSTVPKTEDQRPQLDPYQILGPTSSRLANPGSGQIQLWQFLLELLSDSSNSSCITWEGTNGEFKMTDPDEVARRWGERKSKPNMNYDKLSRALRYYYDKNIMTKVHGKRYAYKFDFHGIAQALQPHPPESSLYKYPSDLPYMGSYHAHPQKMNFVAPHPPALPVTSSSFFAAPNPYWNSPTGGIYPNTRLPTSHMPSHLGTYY
Method in brief: as §1

ELF1 = ELF1 (Homo sapiens, UniProt P32519 1-619); conditions: protein: recombinant; tags: N-terminal GST; dsDNA, one strand shown
ELF1, sequence (P32519 whole entry): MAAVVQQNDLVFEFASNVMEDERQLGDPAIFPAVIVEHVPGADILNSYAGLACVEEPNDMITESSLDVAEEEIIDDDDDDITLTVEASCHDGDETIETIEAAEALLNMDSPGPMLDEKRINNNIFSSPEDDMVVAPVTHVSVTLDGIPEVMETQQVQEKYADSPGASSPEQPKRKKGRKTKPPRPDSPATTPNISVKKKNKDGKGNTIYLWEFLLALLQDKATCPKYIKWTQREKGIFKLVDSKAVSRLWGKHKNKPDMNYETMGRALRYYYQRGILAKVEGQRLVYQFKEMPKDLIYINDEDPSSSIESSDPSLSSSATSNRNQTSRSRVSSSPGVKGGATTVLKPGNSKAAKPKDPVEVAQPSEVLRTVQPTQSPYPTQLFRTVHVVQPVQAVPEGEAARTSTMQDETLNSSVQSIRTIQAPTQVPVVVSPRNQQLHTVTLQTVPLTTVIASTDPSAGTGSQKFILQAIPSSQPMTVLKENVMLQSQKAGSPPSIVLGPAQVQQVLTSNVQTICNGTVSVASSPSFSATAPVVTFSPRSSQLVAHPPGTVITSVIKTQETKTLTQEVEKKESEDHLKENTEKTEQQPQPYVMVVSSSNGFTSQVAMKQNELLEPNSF
Method in brief: as §1

EHF = biological target: T5, EHF (Homo sapiens, UniProt Q9NZC4 1-300); conditions: protein: recombinant; tags: N-terminal GST; dsDNA, one strand shown
T5 sequence: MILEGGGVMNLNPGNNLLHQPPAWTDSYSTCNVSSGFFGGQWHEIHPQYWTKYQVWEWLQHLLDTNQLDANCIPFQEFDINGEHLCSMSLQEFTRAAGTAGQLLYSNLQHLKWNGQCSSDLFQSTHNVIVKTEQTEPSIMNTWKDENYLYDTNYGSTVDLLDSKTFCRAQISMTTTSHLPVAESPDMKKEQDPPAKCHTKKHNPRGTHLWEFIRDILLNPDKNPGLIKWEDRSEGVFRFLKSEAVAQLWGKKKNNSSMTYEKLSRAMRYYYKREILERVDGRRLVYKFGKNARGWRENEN
Method in brief: as §1

SPI1 = SPI1 (Homo sapiens, UniProt P17947 1-270); conditions: protein: recombinant; tags: N-terminal GST; dsDNA, one strand shown
Method in brief: as §1

SPIB = SPIB (Homo sapiens, UniProt Q01892 1-262); conditions: protein: recombinant; tags: N-terminal GST; dsDNA, one strand shown
SPIB, sequence (Q01892 whole entry): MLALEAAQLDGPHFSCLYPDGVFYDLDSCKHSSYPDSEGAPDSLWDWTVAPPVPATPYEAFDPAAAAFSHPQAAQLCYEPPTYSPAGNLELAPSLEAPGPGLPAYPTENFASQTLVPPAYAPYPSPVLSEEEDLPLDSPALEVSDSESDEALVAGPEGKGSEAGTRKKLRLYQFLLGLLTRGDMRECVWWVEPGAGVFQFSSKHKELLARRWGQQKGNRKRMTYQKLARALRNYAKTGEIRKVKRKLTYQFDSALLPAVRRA
Method in brief: as §1

ELK3 = biological target: T6, ELK3 (Homo sapiens, UniProt P41970 1-407); conditions: protein: recombinant; tags: N-terminal GST; dsDNA, one strand shown
T6 sequence: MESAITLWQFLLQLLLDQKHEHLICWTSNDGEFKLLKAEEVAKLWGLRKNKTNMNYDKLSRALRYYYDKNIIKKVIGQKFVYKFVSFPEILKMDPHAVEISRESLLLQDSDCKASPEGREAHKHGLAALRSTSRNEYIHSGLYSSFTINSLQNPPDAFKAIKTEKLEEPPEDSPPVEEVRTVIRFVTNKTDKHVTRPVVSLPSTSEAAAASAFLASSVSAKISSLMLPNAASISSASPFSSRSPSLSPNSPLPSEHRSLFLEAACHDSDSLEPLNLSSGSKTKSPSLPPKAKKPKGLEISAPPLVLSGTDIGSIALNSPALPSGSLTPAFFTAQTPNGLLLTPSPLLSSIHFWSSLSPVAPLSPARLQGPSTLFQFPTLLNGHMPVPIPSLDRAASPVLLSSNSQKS
Method in brief: as §1

FEV = biological target: T7, FEV (Homo sapiens, UniProt Q99581 1-238); conditions: protein: recombinant; tags: N-terminal GST; dsDNA, one strand shown
T7 sequence: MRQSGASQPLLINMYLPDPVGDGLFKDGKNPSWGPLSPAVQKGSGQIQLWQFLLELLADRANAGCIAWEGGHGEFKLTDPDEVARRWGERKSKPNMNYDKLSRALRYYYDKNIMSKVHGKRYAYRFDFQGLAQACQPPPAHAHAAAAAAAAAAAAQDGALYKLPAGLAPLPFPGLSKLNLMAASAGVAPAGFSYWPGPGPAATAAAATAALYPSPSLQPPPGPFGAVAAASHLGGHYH
Method in brief: as §1

ETV5 = ETV5 (Homo sapiens, UniProt P41161 1-510); conditions: protein: recombinant; tags: N-terminal GST; dsDNA, one strand shown
ETV5, sequence (P41161 whole entry): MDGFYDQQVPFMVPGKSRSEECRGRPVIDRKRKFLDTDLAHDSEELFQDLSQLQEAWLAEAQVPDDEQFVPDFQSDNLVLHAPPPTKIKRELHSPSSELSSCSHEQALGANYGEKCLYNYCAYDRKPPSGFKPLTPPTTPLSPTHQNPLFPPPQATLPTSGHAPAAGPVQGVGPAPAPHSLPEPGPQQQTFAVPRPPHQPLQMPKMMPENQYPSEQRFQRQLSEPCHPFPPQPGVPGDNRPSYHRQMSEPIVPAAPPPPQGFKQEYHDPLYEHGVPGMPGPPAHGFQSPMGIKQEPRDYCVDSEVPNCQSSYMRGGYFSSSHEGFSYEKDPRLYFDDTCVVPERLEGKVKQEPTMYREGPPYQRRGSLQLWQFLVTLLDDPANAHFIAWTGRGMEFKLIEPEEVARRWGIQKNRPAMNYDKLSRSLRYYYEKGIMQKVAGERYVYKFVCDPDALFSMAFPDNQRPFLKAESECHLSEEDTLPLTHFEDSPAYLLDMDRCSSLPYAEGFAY
Method in brief: as §1

HSF1 = HSF1 (Homo sapiens, UniProt Q00613 1-529); conditions: protein: recombinant; tags: N-terminal GST; chain copies: 3; dsDNA, one strand shown
HSF1, sequence (Q00613 whole entry): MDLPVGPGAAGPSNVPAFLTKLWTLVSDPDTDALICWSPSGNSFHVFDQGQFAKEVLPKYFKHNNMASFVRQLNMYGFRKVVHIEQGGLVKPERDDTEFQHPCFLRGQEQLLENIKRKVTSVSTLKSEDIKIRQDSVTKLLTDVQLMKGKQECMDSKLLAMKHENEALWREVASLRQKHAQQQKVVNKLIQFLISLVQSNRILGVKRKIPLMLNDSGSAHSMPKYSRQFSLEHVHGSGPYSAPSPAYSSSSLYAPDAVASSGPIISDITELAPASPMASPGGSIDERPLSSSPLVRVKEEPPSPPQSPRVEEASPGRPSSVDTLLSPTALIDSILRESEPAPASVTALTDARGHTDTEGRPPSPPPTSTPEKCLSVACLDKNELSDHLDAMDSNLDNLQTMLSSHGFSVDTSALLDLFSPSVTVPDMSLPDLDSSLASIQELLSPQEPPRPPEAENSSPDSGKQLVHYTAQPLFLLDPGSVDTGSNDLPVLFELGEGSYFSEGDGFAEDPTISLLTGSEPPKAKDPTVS
Method in brief: as §1

SPIC = biological target: T8, SPIC (Homo sapiens, UniProt Q8N5J4 1-248); conditions: protein: recombinant; tags: N-terminal GST; dsDNA, one strand shown
T8 sequence: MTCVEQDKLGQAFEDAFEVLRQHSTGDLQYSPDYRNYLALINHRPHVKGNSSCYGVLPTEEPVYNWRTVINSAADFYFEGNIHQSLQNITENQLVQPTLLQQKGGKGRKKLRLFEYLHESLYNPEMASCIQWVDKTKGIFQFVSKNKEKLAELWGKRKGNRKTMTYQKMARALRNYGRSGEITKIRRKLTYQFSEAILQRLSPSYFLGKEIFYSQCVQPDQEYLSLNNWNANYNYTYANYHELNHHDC
Method in brief: as §1

ELF4 = ELF4 (Homo sapiens, UniProt Q99607 1-663); conditions: protein: recombinant; tags: N-terminal GST; dsDNA, one strand shown
ELF4, sequence (Q99607 whole entry): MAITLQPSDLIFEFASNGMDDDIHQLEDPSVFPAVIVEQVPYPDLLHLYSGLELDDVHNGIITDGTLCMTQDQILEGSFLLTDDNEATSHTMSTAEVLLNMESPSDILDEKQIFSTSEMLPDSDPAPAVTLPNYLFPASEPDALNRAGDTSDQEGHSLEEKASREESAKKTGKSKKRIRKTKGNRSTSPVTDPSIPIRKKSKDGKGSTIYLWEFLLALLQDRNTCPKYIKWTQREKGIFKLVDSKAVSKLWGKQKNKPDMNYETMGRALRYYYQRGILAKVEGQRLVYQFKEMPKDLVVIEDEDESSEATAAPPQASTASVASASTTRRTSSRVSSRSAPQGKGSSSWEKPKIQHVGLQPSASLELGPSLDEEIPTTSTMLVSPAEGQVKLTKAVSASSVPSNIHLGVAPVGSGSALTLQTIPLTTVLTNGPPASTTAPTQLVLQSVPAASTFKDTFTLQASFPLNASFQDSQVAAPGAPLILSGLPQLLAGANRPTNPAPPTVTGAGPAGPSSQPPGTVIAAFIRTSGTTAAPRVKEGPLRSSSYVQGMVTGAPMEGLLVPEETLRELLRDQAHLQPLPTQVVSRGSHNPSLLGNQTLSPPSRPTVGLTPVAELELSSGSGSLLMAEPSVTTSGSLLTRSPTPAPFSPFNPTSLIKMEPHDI
Method in brief: as §1

ELK4 = biological target: T9, ELK4 (Homo sapiens, UniProt P28324-2 1-405); conditions: protein: recombinant; tags: N-terminal GST; dsDNA, one strand shown
T9 sequence: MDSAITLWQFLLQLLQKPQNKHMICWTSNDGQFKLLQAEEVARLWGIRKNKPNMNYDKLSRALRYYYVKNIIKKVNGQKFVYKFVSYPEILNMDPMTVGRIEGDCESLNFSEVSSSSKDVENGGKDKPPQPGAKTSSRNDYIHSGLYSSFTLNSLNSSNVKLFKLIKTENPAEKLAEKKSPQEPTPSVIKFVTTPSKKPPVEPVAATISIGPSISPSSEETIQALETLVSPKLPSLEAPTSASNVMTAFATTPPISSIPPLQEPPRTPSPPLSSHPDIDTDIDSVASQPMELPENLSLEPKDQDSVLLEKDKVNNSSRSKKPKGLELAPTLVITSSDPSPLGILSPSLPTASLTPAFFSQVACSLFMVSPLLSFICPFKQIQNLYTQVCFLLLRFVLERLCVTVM
Method in brief: as §1

ETV2 = biological target: T10, ETV2 (Homo sapiens, UniProt O00321 1-342); conditions: protein: recombinant; tags: N-terminal GST; dsDNA, one strand shown
T10 sequence: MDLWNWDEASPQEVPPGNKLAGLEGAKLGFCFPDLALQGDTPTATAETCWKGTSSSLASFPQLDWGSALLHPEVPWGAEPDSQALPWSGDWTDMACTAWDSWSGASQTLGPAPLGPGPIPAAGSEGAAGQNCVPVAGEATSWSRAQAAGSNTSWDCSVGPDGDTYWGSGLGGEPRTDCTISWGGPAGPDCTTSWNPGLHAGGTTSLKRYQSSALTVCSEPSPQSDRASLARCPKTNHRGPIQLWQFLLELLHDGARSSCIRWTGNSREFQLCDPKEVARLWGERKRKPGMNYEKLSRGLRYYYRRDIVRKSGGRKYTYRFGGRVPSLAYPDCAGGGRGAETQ
Method in brief: as §1

ELF3 = biological target: T11, ELF3 (Homo sapiens, UniProt P78545 1-371); conditions: protein: recombinant; tags: N-terminal GST; dsDNA, one strand shown
T11 sequence: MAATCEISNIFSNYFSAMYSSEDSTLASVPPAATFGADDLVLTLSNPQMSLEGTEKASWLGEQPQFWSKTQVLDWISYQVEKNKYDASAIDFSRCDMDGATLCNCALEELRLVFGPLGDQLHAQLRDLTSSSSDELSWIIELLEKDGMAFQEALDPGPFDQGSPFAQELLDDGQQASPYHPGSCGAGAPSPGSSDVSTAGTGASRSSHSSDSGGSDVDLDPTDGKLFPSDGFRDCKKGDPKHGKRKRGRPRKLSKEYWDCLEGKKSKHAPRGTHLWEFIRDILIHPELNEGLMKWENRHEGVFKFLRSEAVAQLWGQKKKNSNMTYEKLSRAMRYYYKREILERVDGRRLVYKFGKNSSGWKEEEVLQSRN
Method in brief: as §1

CRX = CRX (Homo sapiens, UniProt O43186 1-299); conditions: protein: recombinant; tags: N-terminal GST; dsDNA, one strand shown
CRX, sequence (O43186 whole entry): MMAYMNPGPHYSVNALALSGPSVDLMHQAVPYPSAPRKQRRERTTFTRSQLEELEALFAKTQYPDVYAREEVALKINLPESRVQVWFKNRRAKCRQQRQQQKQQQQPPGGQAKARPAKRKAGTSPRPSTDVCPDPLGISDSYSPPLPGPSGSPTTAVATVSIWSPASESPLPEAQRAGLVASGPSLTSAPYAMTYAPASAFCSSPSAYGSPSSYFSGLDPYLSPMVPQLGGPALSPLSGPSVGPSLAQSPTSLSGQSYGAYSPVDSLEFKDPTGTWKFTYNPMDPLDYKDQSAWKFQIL
Method in brief: as §1

ETV1 = ETV1 (Homo sapiens, UniProt P50549 1-477); conditions: protein: recombinant; tags: N-terminal GST; dsDNA, one strand shown
ETV1, sequence (P50549 whole entry): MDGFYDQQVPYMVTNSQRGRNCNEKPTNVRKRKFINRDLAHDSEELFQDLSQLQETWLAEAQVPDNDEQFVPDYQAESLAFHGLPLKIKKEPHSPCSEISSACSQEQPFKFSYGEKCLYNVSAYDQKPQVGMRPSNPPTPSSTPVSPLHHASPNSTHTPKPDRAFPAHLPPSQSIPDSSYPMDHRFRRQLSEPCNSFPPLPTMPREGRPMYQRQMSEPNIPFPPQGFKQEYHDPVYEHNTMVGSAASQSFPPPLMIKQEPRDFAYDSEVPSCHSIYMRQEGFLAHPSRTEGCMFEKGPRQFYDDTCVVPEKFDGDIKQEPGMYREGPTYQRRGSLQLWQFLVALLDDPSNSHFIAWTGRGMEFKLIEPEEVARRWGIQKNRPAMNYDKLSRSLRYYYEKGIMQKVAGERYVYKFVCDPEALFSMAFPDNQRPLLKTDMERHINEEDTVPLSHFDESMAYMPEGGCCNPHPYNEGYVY
Method in brief: as §1

GGACCT
binding signal (FLI1): 1.42 fold enrichment (6-mer frequency, TF over GST control)
binding signal (ELK1): 1.37 fold enrichment (6-mer frequency, TF over GST control)
binding signal (GABPA): 1.41 fold enrichment (6-mer frequency, TF over GST control)
binding signal (ERG): 1.33 fold enrichment (6-mer frequency, TF over GST control)
binding signal (ELF1): 1.35 fold enrichment (6-mer frequency, TF over GST control)
binding signal (EHF): 1.35 fold enrichment (6-mer frequency, TF over GST control)
binding signal (SPI1): 1.28 fold enrichment (6-mer frequency, TF over GST control)
binding signal (SPIB): 1.33 fold enrichment (6-mer frequency, TF over GST control)
binding signal (ELK3): 1.37 fold enrichment (6-mer frequency, TF over GST control)
binding signal (FEV): 1.47 fold enrichment (6-mer frequency, TF over GST control)
binding signal (ETV5): 1.37 fold enrichment (6-mer frequency, TF over GST control)
binding signal (HSF1): 1.18 fold enrichment (6-mer frequency, TF over GST control)
binding signal (SPIC): 1.46 fold enrichment (6-mer frequency, TF over GST control)
binding signal (ELF4): 1.42 fold enrichment (6-mer frequency, TF over GST control)
binding signal (ELK4): 1.31 fold enrichment (6-mer frequency, TF over GST control)
binding signal (ETV2): 1.57 fold enrichment (6-mer frequency, TF over GST control)
binding signal (ELF3): 1.14 fold enrichment (6-mer frequency, TF over GST control)
binding signal (CRX): 1.1 fold enrichment (6-mer frequency, TF over GST control)
binding signal (ETV1): 1.28 fold enrichment (6-mer frequency, TF over GST control)
